Compound activity deposited in PubChem BioAssay by Broad Institute.
Shown are actives, neighbours in structure and some others; about 3.8% of the full set was active somewhere.
Wnt bcat act – Wnt/beta-catenin pathway activation | Wnt/beta-catenin reporter cell assay, activator, plate reader | activation, % at 9.35 µM | 1.2% of 300,000 active | AID 743398; in the data active = activation above about 30%, passing the limit was not always enough; inconclusive = no clear call, values can overlap the other calls;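 also: 0% = neutral control wells and 100% = positive control wells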
MITF act – increases MITF-driven TRPM1 promoter luciferase signal; 0.75% of 300,000 active; activation, % at 12.5 µM; SK-MEL-5 TRPM1-promoter luciferase, 24 h; % of positive control, neutral wells = 0; AID 588334;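 active = mean activation of at least 80% with every replicate also reaching 80%; inconclusive = mean reaches 80% but some replicate falls short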;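 also: 0% = neutral control wells and 100% = parthenolide positive control wells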
HSF1 activator – increases HSF-1 driven luciferase reporter signal. NIH3T3-HGL HSF-1 luciferase reporter, MG132, 8 h; 100% = twice DMSO control signal. activation, % at 9 µM. 1.7% of 300,000 active. AID 504408;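 active = mean replicate activation of at least 50% with a set share of replicates each reaching 50%; inconclusive = only one of those two conditions met; inactive = mean below 50% and too few replicates reaching it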;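 also: 0% = median of the neutral control wells and 100% = twice that signal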
esBAF inh – inhibitors of esBAF chromatin remodeling in mouse ES cells | reporter increase, % at 12.5 µM | 2% of 350,000 active | AID 602393 | Bmi1-luciferase knock-in reporter, 24 h; 100% = twice the neutral-well signal; in the data active = activation above about 40%; inconclusive = no clear call, values can overlap the other calls;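 also: 0% = median of the plate's neutral control wells and 100% = double that signal; a rise in the Bmi1 reporter signal indicates esBAF inhibition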
HSF1 inhib – HSF1 inhibition; NIH3T3-HGL HSE-luciferase, MG132-induced, luminescence 8 h; stronger effect = lower value; activity change, negative = inhibition, % at 7.5 µM (by protocol); 0.77% of 300,000 active; AID 2098;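 active = more than half of replicate wells show activity change below -50%, luminescence cut by over half; inconclusive = some wells, but at most half, below -50%; inactive = no replicate well below -50%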;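 also: luciferase reports HSF-1 transcriptional activity via heat shock element; 0% = median of DMSO wells and -100% = zero luminescence signal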
An asterisk follows results filed as active; ? = inconclusive; . = not tested or not shown.

SMILES	Wnt bcat act	MITF act	HSF1 activator	esBAF inh	HSF1 inhib
O=C(CC(Nc1ccc(Cl)cc1)C(=O)O)c1ccccc1 (stereo unspecified)	46.8*	73.1	12.1	.	23.6
COc1ccccc1S(=O)(=O)N[C@@H]1CC[C@H](CC(=O)N2CCCCC2)O[C@H]1CO	.	.	.	-1.0	.
CCc1nnc(NC(=O)CSc2nc3c(cc2C#N)CCC3)s1	69.9*	45.4	2.3	-8.4	15.4
O=C(NC12CC3CC(CC(C3)C1)C2)N1CCC(O)CC1	-1.8	-0.7	-4.5	-11.3	-1.2
O=C(CC(Nc1ccccc1Cl)C(=O)O)c1ccccc1 (stereo unspecified)	-2.3	-3.0	-52.1	.	?
Cc1ccc(-c2cc(C(=O)Nc3cccnc3)[nH]n2)c(O)c1C	43.7*	114.3*	-1.6	.	5.9
CO[C@@H]1CN(C)C(=O)c2cc(NC(C)=O)ccc2OC[C@H](C)N(Cc2cc(F)ccc2F)C[C@@H]1C	.	.	.	2.6	.
O=C(Nc1nc2ccccc2[nH]1)c1ccc(OC(F)F)cc1	17.8	-0.8	68.2*	-63.0	39.1
Cc1noc(C)c1NC(=O)N(C)C[C@H]1OCCCC[C@H](C)Oc2ccc(NC(=O)CCC(F)(F)F)cc2C(=O)N([C@@H](C)CO)C[C@H]1C	.	.	.	-2.9	.
C[C@@H]1CN([C@H](C)CO)C(=O)c2cc(C3=CCCC3)cnc2O[C@H]1CN(C)C(=O)c1ccc2c(c1)OCO2	.	.	.	-1.9	.
C[C@@H]1CN([C@@H](C)CO)C(=O)c2cc(NC(=O)Nc3ccc4c(c3)OCO4)ccc2O[C@H]1CN(C)C(=O)NC1CCCCC1	.	.	.	11.5	.
CCCNC(=O)C[C@@H]1CC[C@@H]2[C@H](COc3ccc(NC(=O)c4cccc(OC)c4)cc3C(=O)N2C)O1	.	.	.	4.7	.
COc1ccc2c(c1)Cc1sc(NC(=O)c3cccnc3)nc1-2	4.3	32.7	8.1	.	1.0
COc1ccc2nc(NC(=O)CCNC(=O)c3ccco3)sc2c1	41.7*	109.7*	.	45.0*	.
[O-]/[N+](=C\c1ccco1)c1ccc(Cl)cc1	25.9	57.8	98.8*	88.2*	54.5
Fc1ccc2nc(N3CCCC3)sc2c1	-0.3	156.0*	29.1	?	22.4
O=c1cc(CO)oc2ccccc12	1.8	-2.8	.	-2.7	.
C(=NOCc1ccccc1)c1ccncc1	7.6	57.2	.	38.5	.
Nc1nc(-c2ccc3c(c2)CCO3)cs1	34.3*	51.8	9.2	.	-7.9
COc1ccc(-c2ccc(C(=O)Nc3ccc(NC(C)=O)cc3)c3occc23)c(C)c1	-3.5	.	.	-2.9	.
Cn1c2c(c(=O)n(C)c1=O)C(CC(=O)Nc1ccccc1)C(=O)N2 (stereo unspecified)	0.2	3.8	-73.0	-3.4	-67.0*
COc1ccc(-c2coc3cc(OC4OC(CO)C(O)C(O)C4O)ccc3c2=O)cc1 (stereo unspecified)	41.1*	71.3	31.3	26.0	15.2
Clc1ccc(/C=N/Nc2nc(Cl)nc3ccccc23)cc1	.	.	37.1	57.9*	14.5
Cc1cc(C(=O)Nc2cccc3c2O[C@H](CN(C)Cc2ccccc2)[C@@H](C)CN([C@H](C)CO)C3=O)n(C)n1	.	.	.	4.2	.
Cc1ccc(NC(=O)c2cc3ccccc3o2)cc1Cl	-1.7	104.2*	47.1	?	39.5
SMILES	Wnt bcat act	MITF act	HSF1 activator	esBAF inh	HSF1 inhib
CCOc1ccc(/C=C2\CCC(C3CCCC3)C2=O)cc1 (stereo unspecified)	?	122.8*	10.5	-6.1	5.5
CCOc1ccc(C(=O)COC(=O)c2cccc(-n3cnnn3)c2)cc1	15.5	38.8	18.7	73.7*	10.5
CN1C(=O)c2cc(NS(C)(=O)=O)ccc2OC[C@@H]2O[C@@H](CC(=O)O)CC[C@@H]21	.	.	.	3.9	.
c1ccc(-c2cc(N3CCCCCC3)n[nH]2)cc1	.	2.4	18.8	57.7*	6.5
COc1cc(/C=C/C(=O)NC(=O)c2ccccc2O)ccc1O	19.1	83.6*	2.6	?	1.9
COc1ccc(-c2nnc(-c3ccccc3O)o2)cc1	44.4*	56.5	17.5	4.4	10.5
COc1ccc(CNC(=O)Oc2ccccc2)cc1Cl	-1.4	5.6	94.1*	4.5	41.2
CC(C)C(=O)NCCc1c[nH]c2ccccc12	-1.4	7.5	3.1	-3.2	-4.2
C[C@H]1CN([C@@H](C)CO)C(=O)Cc2cc(NS(C)(=O)=O)ccc2O[C@H]1CN(C)S(C)(=O)=O	.	.	.	1.5	.
Cc1sc2ncnc(N=Nc3c(O)[nH]c4ccccc34)c2c1C	10.1	23.9	7.6	51.6*	6.4
